Common to all, as to details: primary human HUVEC with PBMC; actives raise or lower the signal
Read-out in assay [1]: Interleukin-1 alpha (IL1a), IL1A (gene 3552)
The assay can be described thus: BSK_LPS_IL1a: BioMAP Diversity Plus: LPS Assay for Interleukin-1 alpha (IL1a) Biomarker Activity (AID 2283080). An outline of the steps: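 Human umbilical vein endothelial cells co-cultured with PBMC and stimulated with LPS; IL-1a measured by ELISA 24 h after dosing. Bidirectional fitting against DMSO; cytotoxicity checked by SRB staining in parallel cultures.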

Read-out in assay [2]: Monocyte Chemoattractant Protein-1 (MCP1), CCL2 (gene 6347)
Kind of assay: BSK_LPS_MCP1: BioMAP Diversity Plus: LPS Assay for Monocyte Chemoattractant Protein-1 (MCP1) Biomarker Activity (AID 2283081).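 On AC50: secreted MCP-1 protein quantified by ELISA in culture supernatant.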 An outline of the steps: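 Human umbilical vein endothelial cells co-cultured with PBMC, LPS-stimulated; secreted MCP-1 measured by ELISA 24 h after compound addition. Bidirectional curve fitting against DMSO baseline; SRB total-protein staining in parallel cultures for cytotoxicity.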

The nature of assay [3]: BSK_LPS_PGE2: BioMAP Diversity Plus: LPS Assay for Prostaglandin E2 (PGE2) Biomarker Activity (AID 2283082).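 On AC50: secreted prostaglandin E2 measured by ELISA in LPS-stimulated co-culture.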 In a few lines:
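HUVEC plus PBMC co-culture stimulated with LPS; secreted PGE2 quantified by ELISA 24 h after chemical dosing. Activity fitted bidirectionally against DMSO as negative control and baseline; parallel SRB total-protein staining served as cytotoxicity check.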

Read-out in assay [4]: Macrophage colony-stimulating factor (MCSF), CSF1 (gene 1435)
The assay can be described thus: BSK_LPS_MCSF: BioMAP Diversity Plus: LPS Assay for Macrophage colony-stimulating factor (MCSF) Biomarker Activity (AID 2283083). In a few lines: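 HUVEC–PBMC co-culture, M-CSF measured by ELISA 24 h after chemical dosing. Fitted in both directions relative to DMSO as negative control; overt cytotoxicity assessed by SRB total-protein staining in parallel cultures.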

Read-out in assay [5]: Tissue Factor, F3 (gene 2152)
The assay can be described thus: BSK_LPS_TissueFactor: BioMAP Diversity Plus: LPS Assay for Tissue Factor Biomarker Activity (AID 2283084). An outline of the steps: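 Human umbilical vein endothelial cells co-cultured with PBMC were dosed with compound. Cell-surface CD142 was measured by ELISA 24 h later. Activity was fitted bidirectionally against DMSO, with SRB total-protein staining in parallel cultures for cytotoxicity.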

Read-out in assay [6]: Tumor necrosis factor (Homo sapiens) (UniProt P01375)
The assay can be described thus: BSK_LPS_TNFa: BioMAP Diversity Plus: LPS Assay for Tumour Necrosis Factor alpha (TNFa) Biomarker Activity (AID 2283085).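 On AC50: TNFa protein level quantified by ELISA in the co-culture.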 In a few lines: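 Human umbilical vein endothelial cells co-cultured with PBMC were exposed to test chemical and TNFa measured by ELISA 24 h after dosing. Bidirectional curve fitting was done relative to DMSO as negative control and baseline.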

Read-out in the next assay: CD38, CD38 (gene 952)
The assay can be described thus: BSK_SAg_CD38: BioMAP Diversity Plus: SAg Assay for CD38 Biomarker Activity (AID 2283087). In a few lines:
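Fluorescence ELISA of cell-surface CD38 served as the read-out, with either increase or decrease fitted against DMSO controls. Cells were a human umbilical vein endothelium plus PBMC co-culture under SEB/TSST-1 stimulation, measured 24 h after dosing.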

Read-out in the next assay: CD40, CD40 (gene 958)
Kind of assay: BSK_SAg_CD40: BioMAP Diversity Plus: SAg Assay for CD40 Biomarker Activity (AID 2283088). An outline of the steps: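 HUVEC plus PBMC co-culture, superantigen-activated, with CD40 read by ELISA 24 h after dosing. Curves fitted in both directions against DMSO. Overt cytotoxicity checked by parallel SRB total-protein staining.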

Read-out in a further assay: CD69, CD69 (gene 969)
The assay can be described thus: BSK_SAg_CD69: BioMAP Diversity Plus: SAg Assay for CD69 Biomarker Activity (AID 2283089).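 On AC50: cell surface CD69 protein quantified by ELISA with fluorescence detection.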 In a few lines: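 ELISA, fluorescence read-out: CD69 on human umbilical vein endothelial cell + PBMC co-culture, 24 h post-dosing. Gain or loss of signal fitted bidirectionally against DMSO baseline.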

Read-out in assay [7]: Vascular cell adhesion molecule 1 (VCAM1), VCAM1 (gene 7412)
Kind of assay: BSK_LPS_VCAM1: BioMAP Diversity Plus: LPS Assay for Vascular cell adhesion molecule 1 (VCAM1) Biomarker Activity (AID 2283086). An outline of the steps: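 Human umbilical vein endothelial cells co-cultured with peripheral blood mononuclear cells under LPS stimulation were exposed to test chemical for 24 h. VCAM-1 levels were then measured by ELISA, with bidirectional curve fitting relative to DMSO as negative control and baseline.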

Structures are written as SMILES. “And” between values parts separate entries of the source, which are not always exact repeats. Equal values may be shown once. Some compounds were tested as several samples or in several runs, with calls that do not always agree. The source made the active and inactive calls. How the source made its calls: active means hit-call score of the fitted dose curve at least 0.9, where 1 is the maximum; inactive means score below 0.9.

Sequence of Tumor necrosis factor (Homo sapiens) (P01375 whole entry, looked up): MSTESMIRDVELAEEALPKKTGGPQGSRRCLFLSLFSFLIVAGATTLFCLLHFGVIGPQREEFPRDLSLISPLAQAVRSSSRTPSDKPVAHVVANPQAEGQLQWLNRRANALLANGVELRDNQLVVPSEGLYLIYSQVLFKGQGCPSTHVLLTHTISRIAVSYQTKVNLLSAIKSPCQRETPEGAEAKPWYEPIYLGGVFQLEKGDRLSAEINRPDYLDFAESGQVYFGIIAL

As for `c1ccc2c(c1)[nH]c1ccccc12`, the outcome in [1], in assay [2], in assay [3], in [4], in [5] and in assay [6] was inactive. Also, the outcome was “inactive” in the assay with CD38, CD38 (gene 952); “inactive” with CD40, CD40 (gene 958); “inactive” with CD69, CD69 (gene 969).
On to `Nc1nc(N)nc(-c2ccccc2)n1`, for which the outcome in [1], in assay [2], in [3], in [4], in [5] and in [6] was inactive. For the same compound, the outcome with CD38, CD38 (gene 952) is “inactive”; with CD40, CD40 (gene 958), “inactive”; with CD69, CD69 (gene 969) it was “inactive”.
For `CC/C=C\CCOC(=O)c1ccccc1O`, the concentration at half-maximal activity (AC50) in assay [1] is 29.6 µM (active); in assay [2], 32.8 µM (active); in assay [5] it was 33 µM (active); in assay [6], 31.5 µM (active); in assay [7], 37.9 µM (active); with CD38, CD38 (gene 952), 31 µM (active). In addition, the concentration at half-maximal activity (AC50) with CD40, CD40 (gene 958) is 33.6 µM (active); in the assay with CD69, CD69 (gene 969) it was 20 µM (active). Besides, in assay [3], the result was inactive.
For the compound `CCCCCCC=O`, the outcome in assay [1], in assay [2], in [3], in assay [4], in [5] and in assay [6] was inactive. Further, the outcome is “inactive” in assay [7]; “inactive” with CD38, CD38 (gene 952); “inactive” with CD40, CD40 (gene 958); “inactive” with CD69, CD69 (gene 969).
Regarding `Cc1ccc([N+](=O)[O-])cc1N`, the result in assay [1], in assay [2], in [3], in assay [4], in assay [5] and in assay [6] was inactive. For the same compound, the outcome with CD38, CD38 (gene 952) was “inactive”; in the assay with CD40, CD40 (gene 958), “inactive”; with CD69, CD69 (gene 969), “inactive”.
In the case of `CCc1cccc(C)c1N(C(=O)CS(=O)(=O)O)C(C)COC` (stereo unspecified), the outcome in assay [1], in assay [2], in [3], in assay [4], in assay [5] and in [6] was inactive. The outcome was “inactive” in the assay with CD38, CD38 (gene 952); “inactive” with CD40, CD40 (gene 958); “inactive” in the assay with CD69, CD69 (gene 969).
With `C=CC(=O)OCCCCCCOC(=O)C=C`, the AC50 in assay [1] was 8.11 µM (active); in assay [2] it was 4.29 µM (active); in assay [3], 2.13 µM (active); in assay [4], 5.31 µM (active); in assay [5], 9.18 µM (active); in assay [6] it was 3.96 µM (active). Further, the AC50 in [7] was 5.81 µM (active); with CD38, CD38 (gene 952) it was 3.8 µM (active); with CD40, CD40 (gene 958), 11 µM (active); with CD69, CD69 (gene 969), 2.98 µM (active).
As to `CCOC(=O)/C=C\C(=O)OCC`, the result in [1], in assay [2], in assay [3], in [5], in assay [6] and in [7] was inactive. Moreover, the outcome was “inactive” with CD38, CD38 (gene 952); “inactive” with CD40, CD40 (gene 958); “inactive” with CD69, CD69 (gene 969).
As to `CCN1CN(CC)CN(CC)C1`, the outcome in assay [1], in assay [2], in assay [3], in assay [4], in [5] and in assay [7] was inactive. Also, the outcome is “inactive” with CD38, CD38 (gene 952); “inactive” in the assay with CD40, CD40 (gene 958); “inactive” with CD69, CD69 (gene 969). For the same compound, the AC50 in [6] was 2.22 µM (active).
On to `C=CCCCCCCCCC=O`, for which the outcome in assay [1], in assay [2], in assay [3], in assay [4], in assay [5] and in [6] was inactive. The outcome with CD38, CD38 (gene 952) was “inactive”; with CD40, CD40 (gene 958), “inactive”; in the assay with CD69, CD69 (gene 969), “inactive”.
Consider `C=CC(=O)NCOCCCC`, for which the outcome was “inactive” in assay [1]; “inactive” in assay [2]; “inactive” in assay [3]; “inactive” in [4]; “inactive” in assay [5]; “inactive” in the assay with CD38, CD38 (gene 952). For the same compound, the outcome is “inactive” with CD40, CD40 (gene 958) and “inactive” with CD69, CD69 (gene 969). Also, in assay [6], the half-maximal activity concentration (AC50) was 20 µM (active).
For the compound `O=C1CCCCCCCCCCC1`, the result in assay [1], in assay [2], in assay [3], in assay [4], in [5] and in assay [6] was inactive. Further, the outcome with CD38, CD38 (gene 952) was “inactive”; with CD40, CD40 (gene 958), “inactive”; with CD69, CD69 (gene 969), “inactive”.
As to `COc1ccc(C(=O)c2ccccc2)c(O)c1`, the outcome is “inactive” in assay [1]; “inactive” in assay [2]; “inactive” in assay [5]; “inactive” in assay [6]; “inactive” in assay [7]; “inactive” with CD38, CD38 (gene 952). The outcome was “inactive” with CD40, CD40 (gene 958) and “inactive” in the assay with CD69, CD69 (gene 969). The concentration at half-maximal activity (AC50) in assay [3] is 4.59 µM (active).
Take `C[N+](C)(C)CCCNS(=O)(=O)C(F)(F)C(F)(F)C(F)(F)C(F)(F)C(F)(F)C(F)(F)C(F)(F)C(F)(F)F`: the AC50 in [1] was 13.2 µM (active) and 30 µM (active); in assay [2], 36.4 µM (active); in assay [3], 19.3 µM (active) and 14.8 µM (active); in [5], 14.1 µM (active); in assay [6] it was 41 µM (active) and 28.3 µM (active); with CD40, CD40 (gene 958) it was 30 µM (active). Further, the outcome was “inactive” in [2]; “inactive” in assay [5]; “inactive” with CD38, CD38 (gene 952); “inactive” with CD40, CD40 (gene 958); “inactive” in the assay with CD69, CD69 (gene 969).

As a reminder, the AC50 is the concentration giving half of the maximal activity seen.

Values taken from PubChem BioAssay (EPA / NIEHS).
